Consider 40 sequences from the supplement of paper PMC6555819.

The subject of this assay is LXRa:RXRa (NR concentration 270 nM, RXRa partner concentration 90 nM). Nature of the assay: PBM binding z-score (relative to random genomic background probes); higher = stronger binding; sequences stand for … in GC…GCGATTGACAGCGTAGAATGAAGG
A digest of the protocol: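 Binding buffer was PBS pH 7.4 with 2% milk, 0.02% Triton X-100, 1 mM DTT, 0.2 mg/mL BSA and 0.4 mg/ml salmon testes DNA. In it, ligand-free nuclear receptor dimers were incubated 1 h on custom Agilent 4×180K protein-binding microarrays carrying double-stranded probes. Antibodies against each partner (one per run) detected binding, and z-scores were calculated against random background probes after regression normalization of scanned fluorescence.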
In the case of TCTAGCAGGCCAGAGGGTCACACAAGAGGTACGG, the PBM binding z-score was determined as 1.66.

The sequence AGTCAAAGTTCACTTGGTAACGTAAGATTCAGCT yielded a PBM binding z-score of 5.05. With CCGACTGGGGCAGAAAGGTTACCATGCCATCCGG the figure was 0.517.

Turning to GCTCGGAGGACACGGTCAGAGCTTTGTCCGTAGA, the PBM binding z-score is -0.705.

Regarding CCTATTAGTTGACCATAAGGTCAACCGAAGCTCG, the PBM binding z-score stood at 4. Then AGTCAAAGCTCATCTAGGTAACGTAAGATATGCT, with -0.578; and TCTAGTTGGTCACGAAGGTCACACACGACGGGTA, with 3.04.

Regarding TCAGATAGGTAATACAGGTGAAAGTCGGCATCTA, the PBM binding z-score was determined as 1.41. Then CAGCCTAGGTCGGGGCCAGTATAGGAGGAACGTT, with -0.409; and CGAACTAGATCAAGGACAGTGAATCTCCGCACGC, with -0.559; and CGTCCAAGGTCAAGGTCAGCGAAAGAGACTCGAA, with 5.5.

Take CAGCCTAGGTCAAGGCCAGTATAGGAGGAACGTT: the PBM binding z-score turned out to be 2.26.

The sequence ATACCAAGGTGATCGTGAGGTGGTTGATACTAAC gave a PBM binding z-score of 0.57. With CAAACTAGGTCGCAGAGGTCAAAGTCCGTGCGTA the figure was 6.03; with ATCTCTAAGTAAGACTCAGTTCAGTGAAGAACGC, 0.702.

CGTCAAAGTTCAACTAAGGTAACGGAAAGCACGC came in with a PBM binding z-score of 6.18. In turn, TCTTGTAGATTAAAGGTTAAGAAAGCCGAAGCCT yielded a PBM binding z-score of 1.98. The sequence TCGTATAGGTAAAGGTGAAAGTCGAACGATATGA had a PBM binding z-score of 1.45. CCTGCTAGGTCAATGGTCAACTAAAGCAGCTCGC registered a PBM binding z-score of 2.16. With TCTCGGACGACACGAAGGTCAGAGCTTTCCAGAG the figure was 0.965; with AAAGACAGGTGATGAAGGTAACTCAGGCTATCAT, -0.0472; with TCTTGTAGTTCAGCAGGTTAAGAAAGCTGGCCAA, 1.15. The sequence TAGAGTAGGTTAGTCGGGGCATTCAGCCAACATA came in with a PBM binding z-score of 0.485. With CGTCCAAGGTCAGAGAGGTAAGTGAATGCCGAGT the figure was 3.18; with CCGACTGTGGCAAAGGTTACCATACTCAGTACGA, 1.38. In the case of CAGCCGAGGTCAGGGCCAGTATAGGAGGAACGTT, the PBM binding z-score turned out to be 3.98. In the case of CCAACTAGGTCAAGGTCAAAGTCGGTTTGTGCCA, the PBM binding z-score came out at 5.56. Then CCTAGCAGGCCCATCTGGGTCACTCAAGGCTTGA, with 0.486; and CATCAAAGTTCAACTAAGGTAACGTAAAGCACGC, with 6.82; and ACTAGCTGGTCAGCTGAGGTCACACACAATTCGG, with 3.57. With TCTTGTAGATCAACAGGAGGTTGAGAAAGATCGA the figure was -0.201; with CTACCAAGGTGAACAAGGTCGTGGATTACTATTC, 1.56; with ACTCGGAGGACAAAGGTCAGAGCTACGCCAGTGA, 4.15. TCTTGTAGATCAATAGAGTTTAAGAAAGTGCGCT registered a PBM binding z-score of 0.959.

TAGCCCAGGTCATGCGGGCCAGTATAGTGTCGGC registered a PBM binding z-score of 3.42. As to AGAACAAGGGCAATGAGTTGATAGCACGGGTGGC, the PBM binding z-score is 0.0784. With CCTACTGGGCCACGAAAGGTCATTGAATCAGTGA the figure was 5.1; with GCTTGTTGATCAAGGTTAAGAAAGACTAAGCTAA, 0.792. With CCTACTGGGCCAAGGACATTGATCAGTCAAAGCA the figure was -0.572; with AGAATGAGGTTATACCTAGATCAGGGAAGAAAGT, 1.87.
